Shown are actives, neighbours in structure and some others; about 1.8% of the full set was active somewhere.
ARNT-TACC3 inh: disrupts binding between human ARNT and TACC3; Q9Y6A5; AlphaScreen His-ARNT PAS-B/GST-TACC3 binding, luminescence; TACC3 fragment carries E629A point mutation; inhibition, % at 9.99 µM; 390,000 tested, 0.66% active; AID 623870;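 active = mean inhibition of replicates at least 50% and at least half of replicates each reaching 50%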;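 also: 0% = complete ARNT plus TACC3 wells and 100% = ARNT alone without TACC3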
AI-2 QS mod: modulators of Vibrio harveyi AI-2 quorum sensing system | activity change, % at 7.5 µM | Vibrio harveyi JMH597 AI-2 luminescence/OD600 ratio, 9 h; hits give low values; strain lacks LuxN and CqsS sensors; 0 = neutral-control median | 300,000 tested, 0.4% active; in the data active = activity change below about -75%, passing the limit was not always enough;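 also: luminescence divided by OD600 gain over 9 h not by final OD600 alone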
A1 inh: inhibitors of the anti-apoptotic protein A1, read as caspase activation | MEF A1-2A-BIM cells, Caspase-Glo 3/7 luminescence, 3 h; percent of clofoctol response, vehicle zero | caspase activation, % (concentration not given with the values) | 330,000 tested, 0.066% active | AID 2462;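 active = over half of replicate activation scores above 10%, or exactly half above 10 with the replicate mean above 10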
aDG glyco act: increases alpha dystroglycan glycosylation | Pro5-aDG cells, alpha-DG glycosylation AlphaScreen (IIH6); 0% Pro5, 100% B10-LARGE cell signal | activation, % at 10 µM | 360,000 tested, 0.22% active | AID 624168;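 active = activation of at least 8% versus controls, or a plate z-score of at least 8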;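 also: Pro5 are CHO cells carrying HIG-tagged alpha-DG that lacks glycosylation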
Mot1-301 SUMO: blocks SUMOylation pathway, rescuing yeast Mot1-301 growth. S. cerevisiae Mot1-301 growth rescue, ATP luminescence, 38.5C; percent above DMSO median, 100 means doubled. growth rescue, % at 18.8 µM. 320,000 tested, 1% active. AID 2716;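 active = every valid replicate shows activation above 250% relative to neutral control wells; inactive = the rest, any valid replicate at or below 250%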;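 also: OY570 slx delta 5 strain wells were the positive control but not used for scaling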
Mot1 SUMO dose: yeast SUMO pathway inhibition in dose response; shares compounds with Mot1-301 SUMO; S. cerevisiae Mot1-301 galactose growth, ATP luminescence, 24 h; -100 = growth of slx-deleted rescue strain; growth activity, percent, % at 42 µM; 2,300 tested, under 10 active; AID 493004;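 active = Signal drops as the depositor expects, and the fitted half-maximal dose is no more than ten times the top valid tested dose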;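 also: more negative values mean stronger growth rescue toward the control strain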
Numbers without * were called inactive; · = not tested or not shown; + = active, no number.

SMILES	ARNT-TACC3 inh	AI-2 QS mod	A1 inh	aDG glyco act	Mot1-301 SUMO	Mot1 SUMO dose
CN(Cc1ccccc1)C(=O)c1[nH]cnc1C(=O)NCC(=O)OC(C)(C)C	1	9	0	0	11	·
CNc1cncc(-c2ccc(CN3CCOCC3)cc2)n1	·	·	·	0	·	·
CS(=O)(=O)N1CCC(Oc2ccccc2C(=O)N2CCNC(=O)C2)CC1	-2	50	0	0	401*	0
N#C/C(=C\c1ccc(O)c(O)c1)C(=O)Nc1ccccc1	1	·	-2	-1	369*	-1
CNc1cc(C(F)(F)F)nc(-c2ccccn2)n1	28	14	0	0	-5	·
COc1ccc(CNC(=O)c2cc(=O)c3cc(C)cc(C)c3o2)cc1	5	14	0	0	+	1
NNC(=O)c1cc(-c2cccs2)nc2ccccc12	-3	9	-1	0	-1	·
CC(=NNC(=S)Nc1cccc(C)c1)c1ccccn1	-4	·	·	0	·	·
COc1ccccc1CNCc1cc(OC)c(OC)c(OC)c1	-6	16	0	0	+	0
CCN1C(=NCc2cccc(Cl)c2)N[C@@H](c2cccc(F)c2)C(C(=O)OC)=C1C	4	4	0	2	773*	0
CCCn1c(N)cc(=O)n(CCC)c1=O	-5	37	0	0	792*	0
COc1ccc(N(CC(=O)NCc2ccc(C)cc2)S(=O)(=O)c2c(C)nn(C)c2C)cc1	-8	7	-1	0	585*	0
O=C([C@@H]1[C@@H](CO)[C@@H]2Cn3c(cccc3=O)[C@@H]2N1CC1CCCC1)N1CCCCC1	31	·	·	·	·	·
CO[C@H]1CN(C)C(=O)c2cc(NC(=O)Nc3cc(F)ccc3F)ccc2OC[C@@H](C)NC[C@H]1C	-4	·	·	·	·	·
CCN1CCCC1CN(Cc1cc2ccc(C)cc2[nH]c1=O)C(=S)Nc1ccc(OC)cc1OC (stereo not given)	·	8	1	0	562*	0
C[C@@H]1CN([C@H](C)CO)C(=O)c2cc(NC(=O)c3ccccc3)ccc2O[C@@H](C)CCCCO[C@@H]1CN(C)Cc1ccc2c(c1)OCO2	1	·	·	·	·	·
COCCN(C(=O)c1csnn1)C(C(=O)NC1CCCCC1)c1ccccc1 (stereo not given)	5	26	0	0	441*	1
C[C@H]1CN([C@@H](C)CO)C(=O)Cc2cc(NS(=O)(=O)c3cn(C)cn3)ccc2O[C@@H]1CN(C)S(=O)(=O)c1ccccc1	-12	·	·	·	·	·
CCCCOC(=O)c1ccc(NC(=O)CSC2=Nc3ccccc3C3CC=NN23)cc1 (stereo not given)	-6	29	0	0	4	·
O=C(O)c1cccnc1Cl	22	6	0	0	221	·
O=C(NCCn1cccn1)C1CCC(=O)N(CCc2cccc(F)c2)C1 (stereo not given)	0	19	0	0	163	·
O=C(CCCC(=O)N/N=C/c1ccccc1C(=O)O)N/N=C/c1ccccc1C(=O)O	-7	33	1	1	419*	1
Cc1ccc(S(=O)(=O)N[C@H]2CC[C@H](CCNS(=O)(=O)Cc3ccccc3)O[C@@H]2CO)cc1	-16	·	·	·	·	·
CCOC(=O)COc1nc(-c2ccc(C)cc2)cc(-c2ccco2)c1C#N	-2	10	0	0	400*	0
O=C(O)C1C2CCC(O2)C1C(=O)NCCC1=CCCCC1 (stereo not given)	-3	13	0	0	364*	0
SMILES	ARNT-TACC3 inh	AI-2 QS mod	A1 inh	aDG glyco act	Mot1-301 SUMO	Mot1 SUMO dose
CCCCNc1c(-c2ccc(OC)c(SC(C)CC)c2)nc2ccc(C)cn12 (stereo not given)	14	·	-2	1	23	·
Cc1cccc(Oc2ncnc(N)c2[N+](=O)[O-])c1C	-32	-6	0	0	8	·
COc1ccccc1NS(=O)(=O)c1cc(NC(=O)CN2C(=O)NC3(CCCCC3)C2=O)ccc1C	4	·	·	0	·	·
COc1cccc(CN2CCN(C(=O)c3cccc4ccccc34)CC2)c1OC	-2	9	1	0	735*	0
C/C(=N\NC(=O)c1ccc([N+](=O)[O-])cc1)c1cc2ccccc2oc1=O	·	17	-1	0	-6	·
O=C1C=C(c2ccccc2)C[C@@H](c2ccc3c(c2)OCO3)C1	-1	·	1	0	23	·
Cc1ccc(S(=O)(=O)N[C@@H](Cc2ccccc2)C(=O)CCl)cc1	23	23	0	0	608*	-2
Cc1cc(C)cc(OCC(=O)NNC(=O)c2cc(C)[nH]n2)c1	5	28	0	0	-10	·
COc1ccc2cc(C(=O)Nc3ccc(O)cc3)sc(=O)c2c1OC	-2	15	0	0	-6	·
Cc1[nH]nc2c1C(=O)CCC2	-4	41	0	0	-7	·
COc1ccc(N(C(=O)c2ccncc2)S(=O)(=O)c2ccc(F)cc2)cc1	-12	29	0	0	451*	0
CC(C)NC(=O)NNC(=O)c1cc(COc2cc(Cl)cc(Cl)c2)on1	-2	0	1	1	-6	·
N#CC(CC(=O)c1ccc(F)cc1)c1ccc2c(c1)OCO2 (stereo not given)	-6	0	0	0	420*	0
Cc1cccc(C)c1NC(=O)C1(N(Cc2ccco2)C(=O)CC2NC(=O)NC2=O)CCCCC1 (stereo not given)	·	3	-1	0	413*	0
CCOc1ccc(CN2CCN(Cc3cccn3-c3cccnc3)CC2CCO)cc1 (stereo not given)	0	30	0	0	6	·
CC1(C)Cc2c(c(N3CCCC3)nc3sc4c(N5CCN(CCO)CC5)ncnc4c23)CO1	12	·	0	0	707*	0
COc1ccc(NC(=O)COC(=O)CNS(=O)(=O)c2ccc(F)c(F)c2F)cc1OC	-4	1	1	0	-9	·
COCCNC(=O)C[C@@H]1C[C@@H]2c3cc(NC(=O)C4CCOCC4)ccc3O[C@@H]2[C@H](CO)O1	-13	·	·	·	·	·
CSc1ccccc1NC(=O)CSc1nnnn1-c1ccccc1SC	-6	28	-1	0	-10	·
Cc1cccc(NC(=O)CCS(=O)(=O)c2ccc3c(c2)NC(=O)CS3)n1	-7	14	0	0	-6	·
O=C(CCn1c(=O)sc2ccccc21)Nc1ccon1	-2	5	0	0	2	·
CC1CCC(=C(C#N)c2nc(-c3cc4ccccc4oc3=O)cs2)CC1 (stereo not given)	-3	10	0	0	-2	·

High-throughput results (PubChem BioAssay)
